# Source: PubChem BioAssay AID1347076 (National Center for Advancing Translational Sciences (NCATS), 2019)
# Hit rate of the full screen: of about 400,000 compounds, about 13,000 (3.2%) were called active. Inconclusive results (about 18%) are left out. What follows is part of a selection rich in actives, with near analogues and random picks from the rest. A number with no mark means an inactive call. Calls follow the shape of the dose curve; as a rule, active = well fitted cell-killing curve with a large enough effect; inconclusive = small, poorly fitted or top-dose-only effect, or effect the other way; inactive = flat fitted curve, though single readings scatter.
# Assay: qHTS assay for MDR1-selective chemotherapeutics: Primary screen using the drug-selected MDR subline cells KB-V1; also: nearly all actives have a fitted effect of over 60% in size
# Details: KB-V1 MDR cells viability, CellTiter-Glo, 72 h; series mostly up to 46.1 µM; activity change, negative = cytotoxicity: at the top concentration
# Procedure, shortened: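 KB-V1, DMEM (no phenol red) + 10% FBS; cpd pin-transferred, titration series; 72 h, 37 degrees C; CellTiter-Glo, luminescence. Data normalized, curve-fit.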
# % is scaled to controls: 0 for no effect and ±100 for the full control effect; potency is read from the fitted curve at half-maximal effect.
Structure (SMILES),"activity change, negative = cytotoxicity [%]",Potency
Cc1cccc(N2CCN(c3c(CN4CCCC4)c(=O)oc4ccccc34)CC2)c1C,13.2,–
CN(C)c1ccnc2sc(C(=O)c3ccccc3)c(N)c12,12.2,–
CCC(=O)N1CCc2cc(S(=O)(=O)NC(CC(C)C)C(=O)NCCc3cccc(C)c3)ccc21 (stereo not drawn),4.3,–
COc1ccc(CNC(=O)c2cc3c(-c4ccccc4F)nn(C)c3s2)c(OC)c1,-2.11,–
O=C(Cn1c(=O)nc(-c2ccccc2)c2cc(Cl)ccc21)NCc1ccc(Cl)cc1,15.8,–
COc1cc(C(=O)N(Cc2ccc(C(C)C)cc2)C2CCS(=O)(=O)C2)cc(OC)c1OC (stereo not drawn),-15.3,–
OC(COc1ccccc1)CN1CCN(c2cccc(Cl)c2)CC1 (stereo not drawn),0.123,–
Cc1noc(C)c1NC(=O)N(C)C[C@@H]1Oc2cc(Br)ccc2S(=O)(=O)N([C@@H](C)CO)C[C@H]1C,12.1,–
COc1ccc(CNC(=O)[C@H](Cc2c[nH]c3ccccc23)NC(C)=O)cc1OC,-5.89,–
CCC1=Nc2cc(C(=O)NCCCN3CCOCC3)ccc2Sc2ccc(Br)cc21,–,inactive
CN(C)/C=C/c1c(C#N)c(=O)ncn1Cc1ccccc1,-13.6,–
CC(=O)c1ccc(NC(=O)c2sc3nc4n(c(=O)c3c2C)CCCCC4)cc1,–,18.4 µM (active)
CC(=O)c1cccc(NC(=O)[C@@H](NC(N)=O)C(C)C)c1,0,–
COc1ccc(NC(=O)Cn2c(=O)cc(C)c3c(C)nn(-c4cccc(Cl)c4C)c32)cc1OC,4.25,–
COc1ccc(C(CCN(Cc2ccc(OC)c(OC)c2)C(=O)CCl)c2ccccc2)cc1 (stereo not drawn),–,20.6 µM (active)
COC(=O)c1ccc2nc(-c3ccc(F)cc3)c(Cc3ccc(C)cc3)n2c1,–,9.2 µM (active)
COc1ccc(-c2nc(CN3CCC(C(=O)NCCN(CC(C)C)CC(C)C)CC3)c(C)o2)cc1OC,-0.507,–
CC1=C(C(=O)N2CCOCC2)CC(CC(=O)NCCCN(C)C)C(=O)N1Cc1ccc(C(C)(C)C)cc1 (stereo not drawn),8.92,–
CCN1CCN(c2c(Cl)cccc2NC(=O)c2ccc(Br)o2)CC1,-4.86,–
CCOc1ccc(S(=O)(=O)N2CCN=C2Cc2ccccc2)cc1C,-1.27,–
Oc1ccccc1-c1nc2ccc(Cl)cn2c1Nc1ccc2c(c1)OCCO2,0.195,–
O=[N+]([O-])c1ccc(NS(=O)(=O)c2ccccc2)c(Cl)c1,–,23.1 µM (active)
COc1cccc(NCCC(=O)c2cccc([N+](=O)[O-])c2)c1,0,–
Cc1ccc(NC(=O)Nc2nnc(-c3ccncc3)s2)cc1,-5.82,–
CCc1ccc2oc(-c3ccc(C)c(NC(=O)/C=C/c4ccco4)c3)nc2c1,22.1,–
COc1cccc(C(=O)Nc2ccc(N3CCCC3)cc2)c1,–,5.8 µM (active)
CC1(C)Cc2ccccc2-c2c[nH]c(=O)n21,-2.99,–
Fc1ccc(-n2ncc3c(Nc4ccc(Oc5ccccc5)cc4)ncnc32)cc1,0,–
